Laboratory results reported in PubChem BioAssay AID652162 (Broad Institute, 2013).
The campaign covered roughly 350,000 compounds. About 840 (0.24%) were called active. Only a selection was taken, and actives are over-represented in it overall. Values without a mark were called inactive. Cut-off read from the data, not from the text of the source: active = inhibition above about 10%; inactive = the rest.

These compounds were tested against Toxin B (Clostridioides difficile) (UniProt P18177) (assay: TcdB glycohydrolase inhibitors, primary screen, biochemical, single point, plate reader (AID 652162)). Conditions: TcdB glycohydrolase enzymatic assay, at 9.99 µM, stronger effect = higher value.
Toxin B (Clostridioides difficile), sequence (P18177 whole entry, looked up): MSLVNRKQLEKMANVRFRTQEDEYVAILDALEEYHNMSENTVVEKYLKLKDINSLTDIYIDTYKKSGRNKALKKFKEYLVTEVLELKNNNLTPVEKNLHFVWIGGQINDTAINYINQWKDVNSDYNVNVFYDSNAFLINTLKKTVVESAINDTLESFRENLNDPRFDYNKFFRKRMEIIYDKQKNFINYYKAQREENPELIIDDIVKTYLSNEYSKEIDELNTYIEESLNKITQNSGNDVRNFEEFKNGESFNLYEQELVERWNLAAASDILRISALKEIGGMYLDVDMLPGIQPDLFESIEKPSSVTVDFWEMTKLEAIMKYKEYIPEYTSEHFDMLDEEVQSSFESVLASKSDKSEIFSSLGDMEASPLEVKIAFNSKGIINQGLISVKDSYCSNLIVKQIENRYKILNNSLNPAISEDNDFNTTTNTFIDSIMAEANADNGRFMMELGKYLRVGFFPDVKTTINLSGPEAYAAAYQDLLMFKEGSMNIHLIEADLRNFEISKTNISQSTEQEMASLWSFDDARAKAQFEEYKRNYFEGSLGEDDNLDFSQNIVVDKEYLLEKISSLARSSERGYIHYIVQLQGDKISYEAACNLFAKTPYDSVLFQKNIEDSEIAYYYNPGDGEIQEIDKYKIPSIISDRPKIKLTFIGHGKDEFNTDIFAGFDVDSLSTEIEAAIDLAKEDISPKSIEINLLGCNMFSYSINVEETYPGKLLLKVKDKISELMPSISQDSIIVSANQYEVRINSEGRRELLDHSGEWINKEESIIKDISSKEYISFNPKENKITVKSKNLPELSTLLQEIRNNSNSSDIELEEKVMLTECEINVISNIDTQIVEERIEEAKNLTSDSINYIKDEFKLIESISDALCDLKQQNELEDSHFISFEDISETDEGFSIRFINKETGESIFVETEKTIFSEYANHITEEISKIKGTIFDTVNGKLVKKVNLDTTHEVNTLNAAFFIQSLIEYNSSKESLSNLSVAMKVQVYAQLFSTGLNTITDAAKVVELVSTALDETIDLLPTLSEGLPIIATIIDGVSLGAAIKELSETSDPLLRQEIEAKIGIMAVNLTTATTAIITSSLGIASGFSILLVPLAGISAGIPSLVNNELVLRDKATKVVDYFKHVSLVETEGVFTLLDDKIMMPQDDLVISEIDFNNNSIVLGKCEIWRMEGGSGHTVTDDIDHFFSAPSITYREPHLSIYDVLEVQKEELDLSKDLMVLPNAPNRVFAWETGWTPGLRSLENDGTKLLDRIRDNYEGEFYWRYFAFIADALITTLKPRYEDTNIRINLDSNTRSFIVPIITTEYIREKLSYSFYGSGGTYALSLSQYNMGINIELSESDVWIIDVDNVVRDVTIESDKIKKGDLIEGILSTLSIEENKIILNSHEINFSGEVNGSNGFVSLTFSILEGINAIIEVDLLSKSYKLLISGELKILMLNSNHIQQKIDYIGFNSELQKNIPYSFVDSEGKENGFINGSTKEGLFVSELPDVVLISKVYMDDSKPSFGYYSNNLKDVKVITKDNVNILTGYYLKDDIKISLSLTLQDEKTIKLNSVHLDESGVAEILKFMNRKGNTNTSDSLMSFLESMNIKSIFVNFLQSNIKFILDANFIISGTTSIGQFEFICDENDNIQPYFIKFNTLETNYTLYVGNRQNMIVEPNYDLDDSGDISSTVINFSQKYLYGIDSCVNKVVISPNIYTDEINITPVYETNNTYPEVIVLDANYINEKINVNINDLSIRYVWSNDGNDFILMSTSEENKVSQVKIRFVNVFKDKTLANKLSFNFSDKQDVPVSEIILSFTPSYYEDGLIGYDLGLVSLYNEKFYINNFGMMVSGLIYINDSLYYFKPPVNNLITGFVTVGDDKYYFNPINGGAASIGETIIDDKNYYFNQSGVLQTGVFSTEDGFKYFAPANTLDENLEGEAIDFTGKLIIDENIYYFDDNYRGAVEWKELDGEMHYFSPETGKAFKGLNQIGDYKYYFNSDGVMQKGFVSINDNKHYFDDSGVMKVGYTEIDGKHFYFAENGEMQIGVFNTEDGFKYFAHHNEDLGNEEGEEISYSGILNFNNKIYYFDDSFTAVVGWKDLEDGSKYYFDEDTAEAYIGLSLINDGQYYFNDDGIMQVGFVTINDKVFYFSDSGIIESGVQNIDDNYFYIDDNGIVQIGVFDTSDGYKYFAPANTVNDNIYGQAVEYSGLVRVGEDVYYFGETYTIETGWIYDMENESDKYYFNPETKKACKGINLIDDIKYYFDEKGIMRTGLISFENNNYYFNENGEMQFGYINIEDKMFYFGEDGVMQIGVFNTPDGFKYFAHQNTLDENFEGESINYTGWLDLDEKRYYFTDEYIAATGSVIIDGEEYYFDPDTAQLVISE

Compound	inhibition
O=C(C1CCC1)N1CC(=O)N2[C@H](CO)[C@H](c3ccc(C#CCc4ccccc4)cc3)[C@@H]2C1	0.603%
COc1ccccc1-n1c(SCC(=O)O)nc2sc3c(c2c1=O)CCC3	-0.511%
Cc1cccc(S(=O)(=O)N2CCCCN3[C@@H](CO)[C@H](c4ccc(-c5cccnc5)cc4)[C@@H]3C2)c1	0.453%
CN(C)C(=O)c1ccc(-c2ccc([C@H]3[C@H](CO)N4CCCCN(S(C)(=O)=O)C[C@@H]34)cc2)cc1	-1.71%
O=C(c1cnccn1)N1CC(=O)N2[C@H](C1)[C@H](c1ccc(/C=C/c3ccccc3)cc1)[C@@H]2CO	0.636%
COCC(=O)Nc1ccc2c(c1)OC[C@H](C)N(C(=O)c1ccccc1F)C[C@H](C)[C@H](OC)CN(C)C2=O	0.041%
Cc1noc(C)c1NC(=O)N(C)C[C@@H]1OCCCC[C@H](C)Oc2ccc(NC(=O)NC3CCCCC3)cc2C(=O)N([C@H](C)CO)C[C@@H]1C	0.987%
O=C(Nc1cccc(Cl)c1)N[C@@H]1CC[C@@H](CCNC(=O)C2CCOCC2)O[C@@H]1CO	-0.908%
O=C(C[n+]1ccccc1)N/N=C/c1ccc(O)cc1	11.1% (active)
O=C(Nc1cnccn1)c1cccnc1	1.15%
CCOc1ccc(C(CC(=O)O)NC(=O)C23CC4CC(CC(C4)C2)C3)cc1OC (stereo not given)	12.9% (active)
CCNC(=O)C[C@H]1CC[C@@H]2[C@H](COC[C@H](O)CN2C(=O)Nc2c(C)noc2C)O1	-1.03%
COCCN(Cc1nc(-c2ccc(C(F)(F)F)cc2)no1)C(C)C	1.49%
O=Cc1cn(Cc2ccc(F)cc2Cl)c2ccccc12	-0.141%
O=C1C=CCCN1C(=O)/C=C/c1ccc(F)cc1	0.919%
O=C(NCC[C@H]1CC[C@@H](NS(=O)(=O)c2cccc(Cl)c2)[C@@H](CO)O1)c1cnccn1	-2.69%
Cn1cnc(CCNC(=O)C[C@H]2CC[C@@H]3[C@H](COC[C@H](O)CN3C(=O)C3CC3)O2)c1	-0.073%
Oc1ccc(-c2[nH]ncc2-c2nc3ccccc3s2)c(O)c1	-1.73%
Cc1ccc(NNC(=O)C2CCC2)cc1C	58.9% (active)
COc1ccc(-c2ccc(OC(=O)NC3CCS(=O)(=O)C3)cc2)cc1 (stereo not given)	10.6% (active)
Cc1cc(C)nc(Nc2n[nH]c(-c3ccccc3N)n2)n1	-0.68%
C[C@@H]1CCCCO[C@@H](CN(C)C(=O)NC2CCCCC2)[C@H](C)CN([C@H](C)CO)C(=O)c2cc(NS(=O)(=O)c3ccc(Cl)cc3)ccc2O1	-0.076%
CC(OC(=O)c1cccnc1Cl)C(=O)NC1CCCCC1 (stereo not given)	15.9% (active)
O=C(NNC(=O)C1CCC1)c1ccccc1	1.5%

Compound	inhibition
CC(=O)N(C)C[C@@H]1Oc2cc(-c3cncnc3)ccc2S(=O)(=O)N([C@@H](C)CO)C[C@H]1C	-0.296%
O=C(C1CCOCC1)N1CC2(C1)[C@H](c1ccccc1)[C@H](CO)N2Cc1ccc(Cl)cc1	-0.452%
Cc1noc(C)c1S(=O)(=O)N(C)C[C@@H]1Oc2c(NS(=O)(=O)c3cn(C)cn3)cccc2C(=O)N([C@H](C)CO)C[C@@H]1C	-0.292%
O=C(NC[C@H]1[C@@H](c2ccccc2)[C@H](CO)N1CC1CC1)c1cccnc1	-2.13%
CC(=O)N1CCCCN2[C@H](C1)[C@@H](c1ccc(-c3ccc(F)cc3)cc1)[C@@H]2CO	-0.351%
C[C@H](CO)N1C[C@H](C)[C@H](CN(C)S(=O)(=O)c2cccs2)Oc2ccc(NC(=O)Nc3ccccc3)cc2C1=O	-11.1%
C/C=C/c1ccc2c(c1)O[C@H](CN(C)Cc1cccc(F)c1)[C@H](C)CN([C@H](C)CO)S2(=O)=O	0.906%
COc1ccc(Cl)cc1-n1c(=S)sc2c(=O)n(-c3ccc(F)cc3)c(SCC(=O)O)nc21	20.5% (active)
CCOc1ccc(C(CC(=O)O)n2cnnn2)cc1OC (stereo not given)	1.46%
O=C(c1ccncc1)N1CC(=O)N2[C@H](CO)[C@H](c3ccc(-c4ccccc4F)cc3)[C@@H]2C1	-0.127%
N#Cc1ccc(OCC(=O)NC(=O)NC2CCS(=O)(=O)C2)cc1 (stereo not given)	-2.43%
COc1ccc(NC(=O)N(C)C[C@H]2Oc3c(NC(=O)C4CC4)cccc3C(=O)N([C@@H](C)CO)C[C@@H]2C)cc1	-0.546%
C/C(=N\NC(=O)CSc1nc2ccccc2c(=O)n1-c1ccccc1C)c1cccs1	11.8% (active)
Cc1noc(C)c1S(=O)(=O)Nc1ccc2c(c1)C(=O)N([C@@H](C)CO)C[C@H](C)[C@@H](CN(C)C)OCCCC[C@@H](C)O2	-1.17%
CNC[C@H]1OCCCC[C@H](C)Oc2ccc(NS(=O)(=O)c3ccc(Cl)cc3)cc2C(=O)N([C@@H](C)CO)C[C@@H]1C	0.862%
COc1cccc2cc(C(=O)NCc3ccc(C)cc3)c(=N)oc12	0.357%
C[C@@H]1CN([C@H](C)CO)C(=O)c2cc(NS(=O)(=O)c3ccc(Cl)cc3)ccc2O[C@@H](C)CCCCO[C@H]1CN(C)Cc1ccccc1	-0.656%
COCC(=O)N(C)C[C@@H]1Oc2ncc(-c3ccccc3OC)cc2C(=O)N([C@@H](C)CO)C[C@@H]1C	-11.6%
O=C(CSC1c2ccccc2-c2ccccc21)N/N=C/c1ccccc1	2.65%
CO[C@@H]1CN(C)C(=O)c2cc(NC(C)=O)ccc2OC[C@H](C)N(Cc2ccccc2F)C[C@@H]1C	-0.886%
O=C(COc1ccc([N+](=O)[O-])cc1Cl)Nc1ccc2[nH]c(=O)[nH]c2c1	0.327%
COc1ccc2c3c(n(C)c2c1)[C@H](CO)N(C(=O)C1CCCC1)CC31CCN(C(=O)c2ccncc2)CC1	0.361%
CNC[C@H]1OCCCC[C@@H](C)Oc2ccc(NS(C)(=O)=O)cc2C(=O)N([C@@H](C)CO)C[C@H]1C	0.355%
C[C@@H]1CN([C@H](C)CO)C(=O)c2cc(NC(=O)Nc3cccc4ccccc34)ccc2O[C@H]1CN(C)C(=O)Nc1ccccc1	-0.695%

Compound	inhibition
CC(C)NC(=O)N(C)C[C@@H]1Oc2ccc(NS(=O)(=O)c3ccccc3)cc2C(=O)N([C@@H](C)CO)C[C@H]1C	1%
CNC[C@H]1Oc2cc(-c3ccc(C(=O)N(C)C)cc3)ccc2S(=O)(=O)N([C@@H](C)CO)C[C@@H]1C	-0.097%
O=c1[nH]c(CN2CCOCC2)nc2cc(Cl)ccc12	11.3% (active)
C/C=C/c1ccc([C@@H]2[C@@H](CO)N(C(=O)c3ccccc3)C23CN(C(C)=O)C3)cc1	1.41%
CN1C(=O)c2cc(NC(=O)c3ccccc3)ccc2OC[C@@H]2O[C@H](CC(=O)NCC3CC3)CC[C@@H]21	0.093%
O=C(N/C(=C\c1ccc(F)cc1)C(=O)N1CCCCCC1)c1ccccc1	1.06%
COCC(=O)Nc1ccc2c(c1)[C@H]1C[C@H](CC(=O)NCc3ccc(OC)cc3)O[C@@H](CO)[C@H]1O2	1.91%
O=C(C[C@H]1C[C@@H]2c3cc(NC(=O)c4ccc5c(c4)OCO5)ccc3O[C@@H]2[C@@H](CO)O1)NCc1cccnc1	-0.896%
C[C@H]1CN([C@@H](C)CO)C(=O)c2cc(NS(=O)(=O)c3ccc(F)cc3)ccc2O[C@H]1CN(C)CC1CC1	-1.14%
CN1CCN(/N=C/c2c[nH]c3ccccc23)CC1	12.7% (active)
CO[C@H]1CN(C)C(=O)c2cc(NC(=O)c3cc(C)on3)ccc2OC[C@@H](C)N(C(C)=O)C[C@H]1C	-0.186%
C[C@H](CO)N1C[C@H](C)[C@H](CN(C)S(=O)(=O)c2cccc(F)c2)Oc2ncc(/C=C/c3ccccc3)cc2C1=O	0.994%
CCC(=O)N1C[C@@H](C)[C@H](OC)CN(C)C(=O)c2ccc(NC(=O)COC)cc2OC[C@@H]1C	-0.964%
C[C@@H]1CN([C@@H](C)CO)C(=O)c2cc(NC(=O)Nc3ccc(C(F)(F)F)cc3)ccc2O[C@@H](C)CCCCO[C@@H]1CN(C)C(=O)Nc1cccc2ccccc12	-0.569%
CCC(=O)N(C)C[C@H]1Oc2cc(/C=C/c3ccccc3)ccc2S(=O)(=O)N([C@H](C)CO)C[C@H]1C	0.008%
CO[C@@H]1CN(C)C(=O)c2cc(NC(C)=O)ccc2OC[C@H](C)N(Cc2ccccn2)C[C@H]1C	0.576%
C[C@@H]1CN([C@@H](C)CO)C(=O)c2cc(-c3ccc(F)cc3)cnc2O[C@@H]1CN(C)Cc1ccc(C(=O)O)cc1	-1.74%
COc1ccc(S(=O)(=O)N2CCCCC2)cc1C(=O)NC1CCS(=O)(=O)C1 (stereo not given)	0.566%
CCC(=O)N(C)C[C@@H]1Oc2ncc(C#Cc3cccnc3)cc2C(=O)N([C@@H](C)CO)C[C@@H]1C	0.973%
COc1ccc(NC(=O)N(C)C[C@@H]2Oc3c(NC(=O)c4ccc(-c5nccs5)cc4)cccc3C(=O)N([C@H](C)CO)C[C@@H]2C)cc1	0.889%
C=CCn1c(SCc2ccccc2)nc2c1c(=O)[nH]c(=O)n2C	1.32%
C[C@H]1CN([C@@H](C)CO)C(=O)Cc2cc(NC(=O)Cn3cnnn3)ccc2O[C@H]1CN(C)CC1CC1	0.02%
